This is a sample that favours compounds with a hit; in the whole collection about 3.1% have one here.
GLS inhibitor: qHTS for Inhibitors of Glutaminase (GLS). GLS enzymatic activity, qHTS titration. Glutaminase kidney isoform, mitochondrial (Homo sapiens), O94925. Potency, µM (titrated, usually from 45.5 µM), for inactives: at the highest dose activity change, negative = inhibition, actives largely listed as inhibitors. 0.21% of 410,000 active; further: potency means the concentration at half of the fitted maximal effect
Target sequence (O94925 whole entry, looked up, canonical isoform): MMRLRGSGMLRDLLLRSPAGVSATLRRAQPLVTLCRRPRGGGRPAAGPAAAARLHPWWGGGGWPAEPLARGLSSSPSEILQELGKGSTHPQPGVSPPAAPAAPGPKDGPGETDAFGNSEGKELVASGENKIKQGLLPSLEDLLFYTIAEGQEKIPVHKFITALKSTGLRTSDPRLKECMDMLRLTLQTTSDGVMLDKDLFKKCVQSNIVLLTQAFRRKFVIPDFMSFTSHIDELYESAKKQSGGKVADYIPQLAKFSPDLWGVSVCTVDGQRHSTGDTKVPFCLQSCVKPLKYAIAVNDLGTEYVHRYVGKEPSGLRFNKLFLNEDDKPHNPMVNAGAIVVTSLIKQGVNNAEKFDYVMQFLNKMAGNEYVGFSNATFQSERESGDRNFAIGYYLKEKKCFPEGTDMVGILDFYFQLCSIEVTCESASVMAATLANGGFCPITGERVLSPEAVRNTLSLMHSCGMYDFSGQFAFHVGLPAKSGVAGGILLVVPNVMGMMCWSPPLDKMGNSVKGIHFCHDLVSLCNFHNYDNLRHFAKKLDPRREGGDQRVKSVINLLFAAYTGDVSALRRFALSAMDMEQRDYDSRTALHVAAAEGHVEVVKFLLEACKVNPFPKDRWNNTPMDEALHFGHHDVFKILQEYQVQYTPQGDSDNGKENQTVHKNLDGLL
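Enzyme dispensed in phosphate buffer (45 mM, pH 8.2, 0.02% Tween-20), compounds pinned in, then 1 mM L-glutamine solution and the glutamate oxidase–HRP–Amplex Red mix added; fluorescence read immediately and again after 30 min at room temperature.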
KAT2A inh: qHTS Assay for Inhibitors of GCN5L2 | Histone acetyltransferase KAT2A (Homo sapiens), Q92830 | GCN5L2 HAT assay, ThioGlo1 CoA-SH fluorescence | Potency, µM (titrated, usually from 58.9 µM), for the others: at the top dose activity change, negative = inhibition, most hits filed as inhibitors | 0.21% of 390,000 active | AID 504327, 2011; further: potency means the concentration at half of the fitted maximal effect
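Compounds, pin-transferred from DMSO stocks, meet 20nM GCN5L2 for 15 min before the reaction begins with H3(1-25) peptide (75uM) and acetyl-CoA (70uM). Thiol-reactive ThioGlo1 reports CoA release over 20 min at room temperature.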
PLK1 PBD inh: qHTS for Inhibitors of PLK1-PDB (polo-like kinase 1 - polo-box domain): Primary Screen; 2.8% of 360,000 active; Serine/threonine-protein kinase PLK1 (Homo sapiens), P53350; Plk1 PBD binding of FITC phosphopeptide, fluorescence polarization; AID 720504, 2013; Potency, µM, for inactives: max response, negative = inhibition, usual class: inhibitors; further: potency means the concentration at half of the fitted maximal effect; series mostly up to about 57 µM; nearly all actives have a fitted effect of over 65% in size
VDR inh: Inhibitors of the vitamin D receptor (VDR): qHTS; Vitamin D3 receptor (Homo sapiens), P11473; VDR-SRC2-3 peptide fluorescence polarization, 2 h; Potency, µM, for inactives: max response, negative = inhibition, usual class: inhibitors; 0.93% of 400,000 active; AID 504847, 2011; further: potency means the concentration at half of the fitted maximal effect
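Reagent solutions, kept cold and dark, are dispensed first; compounds are then pinned in at 23 nl, plates briefly spun, and incubated 2 h at ambient temperature. Inhibition of VDR–SRC2-3 peptide binding is read by fluorescence polarization.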
PI4K2A inh: qHTS for small molecular inhibitors of PI4K2A | 0.13% of 420,000 active | activity change, negative = inhibition, % at 76.9 µM | AID 1346378, 2018 | purified PI4K2A, ADP-Glo luminescence, 1 h; hits give low values | Phosphatidylinositol 4-kinase type 2-alpha (Homo sapiens), Q9BTU6; in the data active means activity change below about -50%; inconclusive means mostly about -30% to -49%;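 further: -100% = wells without enzyme as full effect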
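PI4K2A activity was measured by ADP-Glo luminescence: enzyme (4 ug/mL stock) and phosphatidylinositol (1.2 mM stock) in Tris pH 7.5/MgCl2/EGTA/Triton X-100 buffer were reacted with ATP (300 microM stock) for one hour at ambient temperature.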
* marks the source's active call; other numbers are inactive results; [ ] = remark or other dose. Unless noted, the call rests on the fitted dose curve; in most records, active means well fitted curve in the direction sought with a large enough effect; inconclusive means small, poorly fitted or top-dose-only effect, or another doubt; inactive means no such curve, though single readings can be large; an effect the other way counts as inactive or inconclusive. Unless noted, on the % scale 0 is the no-effect control and ±100 the full control effect.

Screening CN(C)Cc1ccccc1-c1ccc2ncnc(N(C)Cc3ccco3)c2c1 returned KAT2A inh -5% and VDR inh inconclusive.
For C=CCOc1cccc(/C=C\c2nc(O)c([N+](=O)[O-])c(=O)[nH]2)c1 the results were GLS inhibitor 2%, KAT2A inh -23%, PLK1 PBD inh -7%, VDR inh 14µM* and PI4K2A inh -21.
`Cc1ccc(NCc2nnc(SCC(N)=O)n2CC2CCCO2)c(C)c1` (centres undefined) gave GLS inhibitor 5%, KAT2A inh -6%, PLK1 PBD inh 30µM*, VDR inh -12% and PI4K2A inh 3.
Screening [N-]=C=C1C(=O)NC(=O)C([n+]2ccc(-c3ccncc3)cc2)C1c1ccccc1C(F)(F)F (centres undefined) returned GLS inhibitor 7%, KAT2A inh -3%, PLK1 PBD inh inconclusive, VDR inh 28µM* and PI4K2A inh -9.
Screening COc1ccc(C2=CC(c3ccc(F)cc3)n3ncc(C(=O)Nc4ccc(C)cc4)c3N2)cc1 (centres undefined) returned GLS inhibitor 12%, KAT2A inh 1%, VDR inh 8% and PI4K2A inh -3.
For CCCCC/C=C\C/C=C\CCCCCCCC(=O)NC(C)c1ccccc1 (centres undefined) the results were PI4K2A inh 0.
`O=C1ON=C(c2ccccc2)/C1=C\c1ccco1` gave GLS inhibitor 26%, KAT2A inh inconclusive, PLK1 PBD inh 9.5µM*, VDR inh inconclusive and PI4K2A inh 0.
CC1(C)OC(=O)Nc2ccc(Br)cc21 was read as PI4K2A inh -4.
For S=c1[nH]nc(-c2cc3c(s2)-c2ccccc2CC3)o1 the results were GLS inhibitor 3%, KAT2A inh inconclusive, PLK1 PBD inh 21µM*, VDR inh inconclusive and PI4K2A inh 9.
For COc1ccc(CNc2oc(/C=C/c3cccc(OC)c3)nc2C#N)cc1 the results were GLS inhibitor -3%, KAT2A inh -14%, VDR inh 9% and PI4K2A inh 4.
For COCCn1c(=O)c(-c2ccc(Cl)cc2)nc2cnc(Oc3ccccc3)nc21 the results were KAT2A inh inconclusive and VDR inh -3%.
`Cc1cc2c(s1)c1cnn(Cc3c(Cl)ccc(C)c3F)c(=O)c1n2C` gave PI4K2A inh -2.
For Cc1oc2c(c1C(=O)N1CCC(C)CC1)C(=O)c1ccccc1C2=O the results were GLS inhibitor 1%, KAT2A inh 1%, PLK1 PBD inh -2%, VDR inh -5% and PI4K2A inh -8.
`Cc1ccc(SCC(=O)Nc2nnc(C(C)(C)C)s2)cc1` gave GLS inhibitor 9%, KAT2A inh 8%, PLK1 PBD inh 21µM*, VDR inh 4% and PI4K2A inh -2.
CC(C)c1nc2ccccc2c2nnc(SCC(=O)NCc3ccco3)n12 was read as GLS inhibitor 12%, KAT2A inh 1%, PLK1 PBD inh 30µM*, VDR inh -18% and PI4K2A inh 2.
For COc1ccc(NC(=O)COc2ccc(C(=O)OCC(=O)N(C(C)C)C(C)C)cc2OC)cc1 the results were GLS inhibitor 4%, KAT2A inh -5%, PLK1 PBD inh 24µM*, VDR inh -8% and PI4K2A inh -4.
`Cc1noc(C)c1-c1nccc(NC2CC2)n1` gave KAT2A inh inconclusive and VDR inh 50µM*.
For CCOC(=O)c1c(N)c2cc([N+](=O)[O-])ccc2n1C the results were GLS inhibitor -14%, KAT2A inh inconclusive, PLK1 PBD inh -20%, VDR inh -17% and PI4K2A inh 3.
Screening O=c1[nH]c(/C=C\c2ccccc2F)nc(O)c1[N+](=O)[O-] returned GLS inhibitor 6%, KAT2A inh -9%, PLK1 PBD inh -6%, VDR inh inconclusive and PI4K2A inh -20.
For O=C(NCCN1CCOCC1)c1cc(S(=O)(=O)Nc2ccccc2F)c(Cl)cc1Cl the results were GLS inhibitor 0%, KAT2A inh 7%, PLK1 PBD inh 34µM*, VDR inh -9% and PI4K2A inh -5.
CC1=C(C(=O)Nc2ccccc2)C(c2ccc(O)cc2)n2nc(-c3ccc(Cl)cc3)nc2N1 (centres undefined) was read as GLS inhibitor 17%, KAT2A inh -12%, VDR inh -25% and PI4K2A inh -3.
For Oc1ccccc1C1CC(c2cccs2)=NC(c2cccc(Br)c2)N1 (centres undefined) the results were GLS inhibitor -9%, KAT2A inh -11%, PLK1 PBD inh -9%, VDR inh 71µM* and PI4K2A inh 1.
C[C@H](O)[C@@H]1CN2CCc3c([nH]c4c(-c5ccccc5)cccc34)[C@@H]2C[C@@H]1N(C)C(=S)Nc1ccc(C#N)cc1 was read as PI4K2A inh -6.
COC(=O)C12C=C3CC(C)=C3C(=O)N1Cc1[nH]c3ccccc3c1C2 (centres undefined) was read as PI4K2A inh -8.
Screening S=c1[nH]nc(COc2ccccc2)n1/N=C/c1ccc(Cl)c(Cl)c1 returned GLS inhibitor -1%, KAT2A inh 2%, PLK1 PBD inh 17µM*, VDR inh 2% and PI4K2A inh 5.
`COc1cc(C(=O)N/C(=C\c2cn(C)c3ccccc23)C(=O)NCCCN2CCOCC2)cc(OC)c1OC` gave GLS inhibitor 33%, KAT2A inh -12%, PLK1 PBD inh 17µM*, VDR inh inconclusive and PI4K2A inh 1.
Screening CC1(C)Cc2c(c(N3CCCC3)[nH]c(=S)c2C#N)CO1 returned KAT2A inh -15%.
Screening COc1ccccc1NS(=O)(=O)c1cccc(NC(=O)Nc2cccc(Cl)c2)c1 returned GLS inhibitor -2%, KAT2A inh -17%, PLK1 PBD inh 8%, VDR inh 5% and PI4K2A inh -5.
For COc1ccc(-c2cc(-c3ccccc3)c(C#N)c(SCC(O)CS(=O)(=O)Cc3ccc(Cl)cc3)n2)cc1 (centres undefined) the results were GLS inhibitor -7%, KAT2A inh 1%, VDR inh 3% and PI4K2A inh -1.
For Cc1cc(/C=C2\C(=N)N3N=C(c4ccco4)SC3=NC2=O)c(C)n1Cc1ccccc1 the results were GLS inhibitor 0%, KAT2A inh inconclusive, PLK1 PBD inh 27µM*, VDR inh 6% and PI4K2A inh -14.
`Cc1cccc(N2C(=O)c3ccc(C(=O)Nc4ccccn4)cc3C2=O)c1` gave GLS inhibitor 3%, KAT2A inh -3%, PLK1 PBD inh -4%, VDR inh 2% and PI4K2A inh 3.
`Cc1ccccc1S(=O)(=O)N1C(c2ccc(Cl)cc2)CC=C(C(=O)O)C1c1cccc(Cl)c1` (centres undefined) gave PLK1 PBD inh 27µM* and PI4K2A inh 5.
For O=C(O)COc1ccccc1/C=C1\C(=O)Nc2ccc(Br)cc21 the results were GLS inhibitor -25%, KAT2A inh -5%, PLK1 PBD inh -29%, VDR inh inconclusive and PI4K2A inh -6.

Bioassay records as filed in PubChem.
